# Abeta yeast res: compounds reversing amyloid beta toxicity in yeast. yeast expressing A-beta42, growth rescue, OD600, 48 h; response scale: 0% DMSO, 100% iron-clioquinol control. Potency, µM (series often up to 46.1 µM), hits mostly activators. actives 0.063% (n = 410,000); note: nearly all actives have a fitted effect of over 55% in size
#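 Growth rescue measured by 600 nm absorbance after 48 h yeast culture at 30 C with compound. Values normalized between DMSO and an equimolar ferric chloride plus clioquinol control.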
# ERG Ets-DNA blk: ERG Ets/DNA interaction inhibition | P11308 | fluorescence polarization, His-ERG Ets domain / labelled DNA | Potency, µM (titrated, usually from 76.9 µM), without a hit: at the top dose FP activity, negative = inhibition, actives largely listed as inhibitors | actives 0.028% (n = 370,000); active = well fitted inhibition curve with a large enough effect in the polarisation, with a control signal flat; inconclusive = small, poorly fitted or top-dose-only effect, or effect the other way, or a change in a side signal; inactive = no such curve, though single readings can be large or run the other way; the % refers to the polarisation;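 note: polarization taken with two DNA probes labelled with fluorescein and Texas red; % of control where 0% means no effect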
# Target sequence (P11308 whole entry, looked up, the tested form may be a part): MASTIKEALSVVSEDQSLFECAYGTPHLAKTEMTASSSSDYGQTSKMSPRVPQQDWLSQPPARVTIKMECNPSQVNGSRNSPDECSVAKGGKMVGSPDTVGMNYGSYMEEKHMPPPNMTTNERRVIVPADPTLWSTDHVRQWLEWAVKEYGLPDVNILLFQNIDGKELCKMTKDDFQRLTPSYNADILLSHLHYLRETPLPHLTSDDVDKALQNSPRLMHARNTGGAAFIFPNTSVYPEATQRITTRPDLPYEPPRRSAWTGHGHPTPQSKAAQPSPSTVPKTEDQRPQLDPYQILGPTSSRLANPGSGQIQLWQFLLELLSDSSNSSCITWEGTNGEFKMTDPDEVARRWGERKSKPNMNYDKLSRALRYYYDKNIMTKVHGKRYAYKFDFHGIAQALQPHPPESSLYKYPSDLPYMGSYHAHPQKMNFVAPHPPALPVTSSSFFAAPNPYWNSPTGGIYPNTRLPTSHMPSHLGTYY
#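 His-tagged ERG Ets domain (1 uM in the protein solution; 300mM KCl, 50mM Tris-HCl, 1mM EDTA, 1mM DTT, pH 7.5) received compound, then a probe mix of 5 nM fluorescein-DNA and 100nM Texas-615-DNA. Fluorescence polarization was read for both dyes.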
# aSyn yeast inh: alpha-synuclein toxicity inhibition in yeast; Yeast expressing alpha-synuclein, growth rescue, BacTiter-Glo, 24 h; Potency, µM (top dose mostly 46.1 µM), without a hit: at the highest dose growth rescue (activation), usual class: activators; actives 0.14% (n = 370,000); AID 652106; note: % of control where 0% means no effect; nearly all actives have a fitted effect of over 65% in size
#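 Rescue of yeast growth: cells expressing toxic alpha-synuclein, induced in galactose at OD600 0.02, incubated with compound 24 h at 30 C. ATP luminescence quantified growth; inhibitors of toxicity appear as activators.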
# Mito fusion act: mitochondrial division inhibition or fusion activation; S. cerevisiae fusion-defective mutant growth rescue, CellTiterGlo 48 h; Potency, µM (doses to about 46.1 µM), inactives show top-dose growth rescue (activation), most hits filed as activators; actives 0.23% (n = 320,000); note: % of control where 0% means no effect; nearly all actives have a fitted effect of over 45% in size
#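 Yeast fusion mutant, YPEG (non-fermentable carbon), compound, 48 h at 37C non-permissive; CellTiterGlo added, 10 min RT, luminescence read. Rescued growth = division inhibition.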
# TDP43 rescue: TDP-43 toxicity inhibition in yeast | TDP-43 expressing yeast growth rescue, BacTiter-Glo, 24 h | Potency, µM (top dose mostly 46.1 µM), for the others: at the top dose growth rescue (activation), most hits filed as activators | actives 1.8% (n = 410,000) | AID 652104; note: % of control where 0% means no effect; nearly all actives have a fitted effect of over 50% in size
#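 Readout is BacTiter-Glo luminescence of cell growth, so inhibitors register as activators. TDP-43-expressing yeast at OD600=0.02 in galactose medium, after raffinose pregrowth to mid-log, were incubated with compound for 24 hr at 30 deg C.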
# FUS yeast rescue: FUS proteinopathy suppression in yeast | Potency, µM (titrated, usually from 76.6 µM), usual class: activators | actives 0.24% (n = 390,000) | S. cerevisiae FUS-expressing, growth rescue, OD600, 24 h | AID 1347120;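 note: plate controls were DMSO vehicle for no effect and reference control for full effect; nearly all actives have a fitted effect of over 55% in size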
#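 Toxicity suppression screen in FUS-yeast. Cells induced with 2% galactose, starting OD 0.005, treated 24hr at 30C with compounds at multiple final concentrations; growth by OD600.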
# * = called active by the depositor; i = inactive; u = inconclusive; x = no result given; [ ] = another dose, or the depositor's remark. Hits are enriched below; roughly 2.2% of the tested compounds scored in any of these assays. Unless noted, calls come from the whole dose curve; as a rule, active = well fitted curve in the direction sought with a large enough effect; inconclusive = small, poorly fitted or top-dose-only effect, or another doubt; inactive = no such curve, though single readings can be large; an effect the other way counts as inactive or inconclusive. Potency is the fitted concentration of half-maximal effect.
SMILES,Abeta yeast res,ERG Ets-DNA blk,aSyn yeast inh,Mito fusion act,TDP43 rescue,FUS yeast rescue
Cc1ccccc1C(=O)NCc1nc2cccnc2n1Cc1ccccc1,i,-7.4%,x,x,21.1%,i
COc1ccc(C2c3cccn3CCN2S(=O)(=O)c2ccccc2[N+](=O)[O-])cc1OC (centres undefined),i,10.2%,x,x,12.5%,u
Cc1cn([C@H]2C[C@H](O)[C@@H](/C=C/C(=O)NCCc3ccc(S(N)(=O)=O)cc3)O2)c(=O)[nH]c1=O,i,x,0.5%,x,16.8%,i
COC(=O)[C@]12C[C@H](CC(=O)NCc3ccccc3)C(=O)N(Cc3ccc(Cl)cc3Cl)C1=C[C@H](C(C)(C)C)O[C@@H]2C,x,x,x,x,x,i
Cc1ccc(S(=O)(=O)Nc2ccc(C(=O)N3CCN(c4ccccc4O)CC3)cc2)cc1[N+](=O)[O-],i,3.4%,-0.3%,u,-10.1%,12.6µM*
COc1ccc(-c2nc3ccccc3s2)cc1NC(=O)c1ccc(C#N)cc1F,i,2.0%,9.0%,x,-11.3%,i
CC(C)Oc1ccc(C(=O)/C(=C\c2cccs2)c2nc3ccccc3o2)cc1,i,-14.9%,0.3%,10µM*,8.0%,i
CCc1ccc(S(=O)(=O)c2nnn(-c3cccc(C)c3)c2N)cc1,i,-4.2%,x,x,22.4µM*,i
O=C(NC1CC(=O)N(c2ccccc2)C1)C(c1ccccc1)c1ccccc1 (centres undefined),i,2.3%,x,x,22.6%,i
CN1CCN(c2oc(/C=C/c3ccc(F)cc3)nc2C#N)CC1,i,0.1%,x,x,11.1%,i
Cc1ccc([N+](=O)[O-])cc1S(=O)(=O)N(C(=O)c1ccncc1)c1ccc2oc3c(c2c1)CCCC3,i,1.5%,21.6%,12.6µM*,-15.8%,x
Cc1cccnc1NC(=O)c1cccc(S(=O)(=O)N2CCCc3ccccc32)c1,i,8.9%,2.6%,3.5%,22.5%,i
CCCn1nc(C(=O)N2CCN(S(=O)(=O)c3ccc(C)c(C)c3)CC2)c2ccccc2c1=O,i,-15.5%,-40.3%,15.7%,35.5µM*,u
CC(=O)NC1=C(NC2CCS(=O)(=O)C2)C(=O)c2ccccc2C1=O (centres undefined),i,-4.2%,-7.9%,-1.5%,25.1µM*,x
COC(=O)[C@]12C[C@H](CC(=O)N3CCCC3)C(=O)N(CCc3ccc(OC)c(OC)c3)C1=C[C@H](C1CCCC1)O[C@@H]2C,x,x,x,x,x,i
FC(F)(F)c1ccccc1Cc1c(-c2cccc(Br)c2)nc2c3ccccc3ccn12,i,x,2.1%,x,14.1µM*,i
Oc1c(Br)cc(Br)cc1CNc1cnc2ccccc2c1,i,7.6%,15.3%,-6.1%,20µM*,i
Cn1ncc(Cl)c1C(=O)N1CCN(c2cccc(Cl)c2)CC1,i,1.2%,17.7%,4.0%,14.1µM*,i
COc1cc2c(cc1OC)/C(=C/c1ccc(Cl)cc1)C(=O)OC2,i,8.6%,12.6%,u,22.4µM*,i
Brc1ccc(CSc2ccc3nnc(-c4cccnc4)n3n2)cc1,i,-17.2%,0.5%,-0.4%,15.8µM*,i
O=C(CSc1nnc(-c2ccco2)c(-c2ccco2)n1)Nc1ccccc1,i,6.1%,-1.4%,-2.2%,9.2%,22.4µM*
CCCN(CCC)C(=O)Cn1c(=O)n(-c2cccc(OC)c2)c(=O)c2c3c(sc21)CCCC3,i,2.8%,x,x,12.3%,i
N#CC(C#N)=C1C=CC=CN1/C(=C\c1ccccc1Cl)C(=O)c1ccccc1,i,0.2%,-37.6%,-3.4%,u,x
Cc1cccc(Oc2ccc(S(=O)(=O)N3CCCCC3)cc2NC(=O)C2=COCCO2)c1,i,-0.6%,-5.9%,15.8%,-20.0%,28.2µM*
COc1ccc([C@H]2/C=C\CN(C(=O)CC(C)(C)C)[C@@H](C)C(=O)N2Cc2ccc(F)cc2)cc1,i,11.6%,3.0%,x,35.5µM*,i
SMILES,Abeta yeast res,ERG Ets-DNA blk,aSyn yeast inh,Mito fusion act,TDP43 rescue,FUS yeast rescue
Cc1cc(Cn2nnc3ccccc32)c(O)c(C(C)(C)C)c1,i,1.5%,10.7%,u,22.2%,i
CCc1cccc(C)c1NC(=O)Cn1c(=O)n(-c2cccc(C)c2)c(=O)c2c1c1cc(C)ccc1n2C,i,1.7%,x,x,15.8%,i
O=C(c1cc2ccccc2o1)N1CCN(S(=O)(=O)c2c(F)cccc2F)CC1,i,2.9%,10.3%,1.8%,14.1µM*,i
Cc1cc(C)n(-c2ccc(C(=O)N3CCc4ccccc43)cc2)n1,i,-7.5%,-3.2%,11.5%,11.2µM*,i
O=C(O)c1ccc(N2C(=O)CSC2=S)cc1,i,134.7%,10µM*,x,u,i
COCCNc1nc2cc(-c3ccccc3OC)sc2c(=O)n1C,i,x,0.8%,x,14.1µM*,i
Fc1cccc(CSc2ccc3nnc(-c4cccnc4)n3n2)c1,u,-1.9%,8.9%,-2.4%,15.8µM*,i
COc1ccc2c(Cl)cc(NC(=O)Nc3c(C)cccc3C)nc2c1,i,x,-6.9%,x,17.9%,i
Cc1ccc(CNC(=O)Cn2ccn(-c3ccc(F)c(F)c3)c(=O)c2=O)cc1,i,3.6%,x,x,2.0%,i
Cc1cc(C)c(C(=O)N2CCCC(Nc3ccc(F)cc3)C2)o1 (centres undefined),i,-4.7%,-0.1%,u,24.5%,i
CCOc1cc(C2Sc3ccccc3NC3=C2C(=O)c2ccccc23)ccc1O (centres undefined),i,1.7%,x,x,11.2µM*,u
CCOC(=O)c1c(NC(=O)Cc2ccccc2)sc2c1CCN(C)C2,i,4.4%,-3.6%,-4.7%,0.9%,i
Cc1nc(N)sc1-c1csc(Nc2ccccn2)n1,i,-3.9%,4.1%,-5.8%,9.4%,i
COc1ccc(CNC(=O)Cn2c(=O)c3cccn3c3ccccc32)cc1,i,-1.5%,x,x,6.8%,i
CCOC(=O)c1sc(NC(=O)c2ccncc2)c(C#N)c1C,i,-3.3%,-20.1%,11.2µM*,-63.9%,x
CCCCC(=O)NC(c1cccs1)c1cc(Cl)c2cccnc2c1O (centres undefined),u,2.4%,22.4µM*,-2.0%,0.0%,i
Cc1cccc(-c2nc3nc(C)cc(NC(C)c4ccccc4)n3n2)c1 (centres undefined),i,5.7%,-9.3%,x,25.1µM*,i
CN(c1ccccc1)c1ncccn1,i,7.8%,0.6%,x,12.4%,i
O=C(CNS(=O)(=O)c1cccc(Cl)c1)OCc1csc(-c2ccccc2)n1,i,-3.5%,u,4.5%,11.2%,x
Cc1ccc(NC(=O)N2CCC(CN3CCCCCC3)CC2)c(Cl)c1,i,-2.2%,x,x,15.5%,i

# Compound activity deposited in PubChem by National Center for Advancing Translational Sciences (NCATS).
